High-throughput results as filed in PubChem.
An excerpt weighted towards active compounds, which were near 5.5% of everything screened.
Sfp inh: Sfp phosphopantetheinyl transferase inhibition; Potency, µM, without a hit: largest response in the series, negative = inhibition, usual class: inhibitors; AID 1490; Q9F4F7; Biochemical Sfp PPTase activity, qHTS; hit rate 3.5% among 310,000;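 note: the enzyme is Sfp with the accession as filed and its product quenches rhodamine fluorescence; potency is the fitted concentration of half-maximal effect; 0% = enzyme reaction without inhibitor and -100% = no enzyme wells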
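After 15 min at room temperature with compound, 15 nM Sfp received 5 uM rhodamine-CoA plus 12.5 uM BHQ-2-ybbR (50 mM Hepes pH 7.6, 10 mM MgCl2). Rate came from the fluorescence difference over 30 min, ex 525/em 598 nm.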
Giardia kill: kills Giardia lamblia. Giardia lamblia trophozoite viability. activity change, % at 7.66 µM, hits read low. hit rate 0.15% among 340,000. AID 540267; in the data active = activity change below about -80%; inconclusive = between about -30% and that limit;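 note: parasites exposed to compound for two days anaerobically before the ATP read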
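ATP-content bioluminescence gauges trophozoite survival. Cells (100/well) receive compound and incubate anaerobically for 48 hrs at 37 deg C; detection reagent follows for 15-30 min at room temperature.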
Coupling enz: inhibits coupling enzyme system, counter-screen for aldolase hits. activity change, negative = inhibition, % at 58.2 µM, hits read low. coupling enzyme system counterscreen, AmpLite Red fluorescence. hit rate 0.67% among 290,000; in the data active = activity change below about -30%
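Coupling enzymes only (glyceraldehyde-3-phosphate) + compound, at 57.5 uM final, 10 min RT; add substrate/coupling/AmpLite Red mix, 20 min RT; fluorescence ex 525/em 598 nm. Actives flag coupling-system interference.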
ELG1 repair inh: inhibitors of ELG1-dependent DNA repair in HEK293T cells. HEK293T ELG1-luciferase reporter, luminescence, 16 h; DNA damage induced by 5-fluorouridine. hit rate 2.3% among 330,000. Potency, µM (series often up to 46.1 µM), for inactives: at the top dose activity change, negative = inhibition, actives largely listed as inhibitors. AID 504467; note: potency is the fitted concentration of half-maximal effect; nearly all actives have a fitted effect of over 55% in size
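DMSO vehicle served as the neutral condition. Each well held 2,000 cells given 5-fluorouridine plus compound; after 16 hr at 37 °C/5% CO2, ONE-Glo was added and luciferase measured 30 min later.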
The depositor's hits bear a star; ? = inconclusive; . = no result given. Unless noted, calls come from the whole dose curve; as a rule, active = well fitted curve in the direction sought with a large enough effect; inconclusive = small, poorly fitted or top-dose-only effect, or another doubt; inactive = no such curve, though single readings can be large; an effect the other way counts as inactive or inconclusive. Unless noted, % is set by controls: 0 for no effect and ±100 for the full control effect.

SMILES | Sfp inh | Giardia kill | Coupling enz | ELG1 repair inh
CCc1c(C)sc(NC(=O)CSc2nc3c(c(C(F)(F)F)n2)CCc2ccccc2-3)c1C#N | 45µM* | ? | -7 | 4%
CCCn1c(N)c(C(=O)CSc2nncs2)c(=O)[nH]c1=O | . | 19 | . | 1%
CC1=C/C(=C(\c2cc(C)c(O)c(Br)c2)c2ccccc2S(=O)(=O)O)C=C(Br)C1=O | 45µM* | 28 | -20 | ?
N#CC1=C2SCC(O)(c3ccccc3)N2C(=O)CC1c1cccs1 (configuration not stated) | 18µM* | -3 | -7 | ?
COc1ccc(CNCC(O)(c2ccc(Cl)cc2)c2ccc(Cl)cc2)cc1OC | 45µM* | -3 | 0 | 5%
CC1=NN(C(=O)COc2ccc(C)c(C)c2)C(O)(c2ccc(Cl)cc2)C1 (configuration not stated) | 2% | 12 | 1 | -2%
COc1ccc(CCNC(=O)CNCC2CCCO2)cc1OC (configuration not stated) | 63µM* | -4 | -2 | ?
CCC(=O)NNC(=O)c1c(O)c2ccccc2[nH]c1=O | 8% | 5 | -6 | -1%
O=c1c2oc3ccccc3c2[nH]c(=S)n1-c1ccccc1 | 50µM* | 1 | 2 | 11%
CC(Oc1ccc(Cl)cc1)C(=O)NCC1CCCO1 (configuration not stated) | 4% | 25 | -1 | 3%
Cc1cc(C)cc(OCC(=O)Nc2cnn(CCCC(=O)O)c2)c1 | 11% | -1 | . | 5%
Oc1ccc(C=NCCc2ccccc2)cc1 | 9% | -2 | 0 | -4%
COC(=O)CCCC1=CC2=CC(=O)C(C)(OC(=O)C3CCCC3)C(=O)C2=CO1 (configuration not stated) | 2% | -5 | 0 | ?
Cc1oc(-c2ccccc2)nc1CS(=O)CC(=O)N1CCc2ccccc2C1 (configuration not stated) | 50µM* | -6 | -10 | -1%
CCc1noc(C)c1C(=O)N1CCN(S(=O)(=O)c2ccc(Br)cc2Cl)CC1 | . | 35 | . | 0%
N#CC(C#N)=C1C=CC=CN1/C(=C\c1ccccc1)C(=O)c1cccs1 | 2.2µM* | 5 | 1 | -14%
O=c1[nH]cnc2c1ncn2[C@H]1C[C@H](O)[C@@H](CO)O1 | . | -9 | . | .
CC(=O)Nc1cccc(NC(=S)Nc2cccc(Cl)c2Cl)c1 | 32µM* | 18 | 0 | 1%
Clc1ccc2nc(-c3ccncc3)cc(-c3ccccc3)c2c1 | 10% | 6 | 4 | 12%
c1ccc(-c2noc(-c3ccc4ccccc4c3)n2)nc1 | -13% | -93* | -1 | ?
Cc1ccc(C)c(OCC(=O)N(Cc2ccccc2)c2c(N)n(Cc3ccccc3)c(=O)[nH]c2=O)c1 | . | 1 | . | .
O=c1[nH]cc(N=Cc2cc([N+](=O)[O-])ccc2O)c(=O)[nH]1 | -3% | . | 2 | -3%
CCN1CCN(c2nc3c(C)cccn3c(=O)c2/C=C(\C#N)C(=O)NCCOC)CC1 | 15% | 8 | -4 | -1%
Cc1nnc(NC(=O)c2cc(S(=O)(=O)N3CCCCC3)ccc2Cl)s1 | 6% | -6 | . | -8%
CCn1c(CSc2nc(C)cc(C)n2)nnc1SCC(=O)Nc1nc(-c2ccccc2)cs1 | 4% | -5 | 2 | -5%
SMILES | Sfp inh | Giardia kill | Coupling enz | ELG1 repair inh
C/C(=C(/CCO)SSCC1CCCO1)N(C=O)Cc1cnc(C)nc1N (configuration not stated) | . | -16 | . | 25%
Cn1nc(-c2ccccc2)nc1-c1ccccc1 | . | 13 | . | ?
CCN(CC)c1ccc(NC(=S)NC(=O)c2cccs2)cc1 | ? | 5 | 1 | ?
COc1ccc(CNC(=O)CN(C(=O)CCC(=O)Nc2nccs2)c2ccccc2C)cc1 | 9% | -5 | -2 | 7%
O=C(Cc1ccc(Br)cc1)N/N=C/c1cccnc1 | 10% | -20 | . | 3%
O=S(=O)(Nc1cccc2ccccc12)c1cccs1 | 6% | 1 | . | 15%
CCC(C)NC(=S)N(CCc1ccccc1)Cc1cc2cc(OC)c(OC)cc2[nH]c1=O (configuration not stated) | 13% | -11 | 0 | 6.5µM*
CC1OC(O[C@H]2CC[C@]3(C)C4C=C[C@]56OC[C@@]7(CC[C@@H](C)[C@H](C)C75)[C@H](O)C[C@@]6(C)[C@]4(C)CC[C@H]3C2(C)C)C(OC2OC(CO)C(O)C(O)C2OC2OCC(O)C(O)C2O)C(O)C1O (some centres not stated) | 89µM* | . | 0 | 2%
CCOC(=O)C1=C(C)NC(=O)NC1c1ccc(OCC(=O)Nc2ccccc2)c(OC)c1 (configuration not stated) | -1% | 17 | -2 | -15%
Cc1cc(O)c(N)c(C)c1Cl | 56µM* | 21 | -14 | -9%
CC(=O)N1c2ccccc2NC2=C(C(=O)CCC2)C1c1ccco1 (configuration not stated) | 25µM* | 1 | -4 | -6%
Cc1ccc(C(=O)Oc2oc(-c3ccco3)nc2C=Nc2ccccc2)cc1 | 45µM* | . | . | ?
COc1ccc(NC(=O)c2cc(-c3cc(C)cc(C)c3O)n[nH]2)cc1Cl | 20% | -1 | -4 | 21µM*
O=C(C1CCN(c2ncnc3c2nc2n3CCCCC2)CC1)N1CCN(c2cccc(Cl)c2)CC1 | -2% | 14 | -1 | 2.3µM*
CN1C(=O)C(O)(CC(=O)/C=C/c2ccco2)c2ccccc21 (configuration not stated) | 25µM* | -1 | 2 | 8%
Cc1cc(N2CCN(C)CC2)nc2ccc(NC(=S)N3CCCCCC3)cc12 | -9% | 34 | -4 | 4%
CCN(C(=O)COC(=O)c1ccc(=O)n(Cc2ccccc2)n1)C1CCS(=O)(=O)C1 (configuration not stated) | . | -19 | . | ?
Cc1ccc(S(=O)(=O)N(C)c2ccc(C(=O)N3CCN(Cc4ccc5c(c4)OCO5)CC3)cc2)cc1 | -4% | 10 | 2 | 6.5µM*
O=C(NNC1=Nc2ccccc2SC1)c1ccccc1F | 5% | 2 | 2 | 5.8µM*
CCCCCCCCCCOCCC(=O)O | 10% | . | -3 | .
Cc1cccc(NC(=S)N(CCN(C)C)Cc2cc3cccc(C)c3[nH]c2=O)c1 | 18% | -18 | 4 | 13µM*
CN(O)/C=C1\C(=O)Nc2ccccc21 | 50µM* | -8 | 1 | 0%
Cc1cccc(N2CCN(C(=O)CCN3C(=O)C4C5C=CC(C5)C4C3=O)CC2C)c1 (configuration not stated) | 7% | -8 | 1 | -18%
CC(=O)[O][Al][O]C(C)=O | 21% | . | . | .
COc1cccc(C(=O)C2CCCN(C(=O)c3cccc(C#CC(C)(C)O)c3)C2)c1 (configuration not stated) | 7% | 2 | 3 | 16µM*
SMILES | Sfp inh | Giardia kill | Coupling enz | ELG1 repair inh
Nc1c(C(=O)N2CCOCC2)sc2nc(N3CCOCC3)c3c(c12)CCCC3 | 10µM* | -26 | 1 | ?
CN(C)/C=C1\NC(=S)N(c2ccccc2)C1=O | 50µM* | 3 | 3 | -5%
COc1ccc(C2=Cc3ccc(OC(C)=O)cc3OC2)cc1 | . | 7 | . | .
O=C(NC(=S)Nc1ccc(CN2CCOCC2)cc1)c1cccc([N+](=O)[O-])c1 | 45µM* | -1 | 3 | 2%
CCOC(=O)c1ccccc1NC(=O)COC(=O)CCNS(=O)(=O)c1cccs1 | . | 12 | . | 14%
COc1ccc(CN(C)CC(=O)Nc2sc3c(c2C#N)CCC3)cc1OC | 7% | -18 | 2 | ?
CCOC(=O)N1CCC(NC(=O)c2ccc(N3CCC4(CC3)OCCO4)c([N+](=O)[O-])c2)CC1 | 19% | 6 | 4 | 16µM*
